The whole screen tested about 290,000 compounds, of which about 260 (0.09%) were called active. Rule as the data show it: active = inhibition above about 50%; inactive = the rest. Only a selection was taken, and actives are over-represented in it overall. Entries with a potency or affinity are not part of this list.
molecular target: Kappa-type opioid receptor (Homo sapiens) (UniProt P41145); assay: kappa opioid receptor blockers – cell-based, luminescence, uHTS (AID 1778); settings: KOR beta-arrestin recruitment, antagonist mode, hits give high values; at 10 µM unless noted
Sequence (P41145 whole entry, looked up): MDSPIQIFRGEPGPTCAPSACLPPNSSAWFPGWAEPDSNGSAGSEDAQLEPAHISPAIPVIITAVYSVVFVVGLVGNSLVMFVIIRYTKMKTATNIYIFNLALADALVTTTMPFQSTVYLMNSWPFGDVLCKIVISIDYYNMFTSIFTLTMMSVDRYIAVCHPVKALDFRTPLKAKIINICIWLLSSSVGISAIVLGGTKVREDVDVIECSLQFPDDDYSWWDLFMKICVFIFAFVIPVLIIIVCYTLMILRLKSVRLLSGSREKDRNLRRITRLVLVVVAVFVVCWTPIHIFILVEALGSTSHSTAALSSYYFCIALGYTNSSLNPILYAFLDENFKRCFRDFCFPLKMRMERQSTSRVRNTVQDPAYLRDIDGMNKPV

inhibition, active:
C(=N\Nc1nc(-c2ccccn2)nc2ccccc12)/c1ccccc1 76.2%
Cc1ccc(NC(=S)NCCCN2CCOCC2)cc1C 50%
Oc1c(C(c2ccccc2Cl)N2CCCC2)ccc2cccnc12 (stereo not drawn) 57.9%
Oc1ccc2ccccc2c1N=Nc1nccs1 109%
Cc1ccc(C)c(N=Nc2ccc(O)c3ncccc23)c1 60.4%
CC1(C)Cc2c(sc3c4nnnn4c4nnnn4c23)CO1 56.4%
CCOC(=O)c1ccc(N/N=C/c2cc(Br)cc([N+](=O)[O-])c2O)cc1 60.8% [at 20 µM]
Cc1ccc(C(=O)Sc2cccccc2=O)cc1 88.3%
C/C(=N\NC(=O)C(c1ccccc1)c1ccccc1)c1ccccn1 81.1%

inhibition, inactive:
COC(=O)c1ccc(OC(=O)c2cccnc2SC)cc1 -3.6%
COC(=O)CSc1nc2sc3c(c2c(=O)n1-c1ccc(OC)cc1)CCN(C)C3 -14.3%
O=C(Nc1nc2c(F)cc(F)cc2s1)c1ccco1 -20.5% [at 20 µM]
O=C1CCC([N+](=O)[O-])C(c2ccc(Cl)cc2)N1 (stereo not drawn) -23.8%
CN1CCN(C2CC(=O)N(CCc3ccccc3)C2=O)CC1 (stereo not drawn) 10.4%
CSc1ccc(NC(=O)NCCCN2CCC(Cc3ccccc3)CC2)cc1 -20.9%
COc1cccc2sc(Nc3nc(-c4ccncc4)cs3)nc12 -21.7%
O=C1CC[C@@H](CN(Cc2ccccn2)Cc2nc(-c3ccc(C(F)(F)F)cc3)no2)N1 3.4% [at 20 µM]
CCOc1ccccc1N(C(=O)c1snc(C(N)=O)c1N)C(C(=O)NC1CCCC1)c1cccs1 (stereo not drawn) -14.9%
CCCc1ccc2oc(C(=O)N(C)CCn3ccnc3C)c(C)c2c1 -19.1% [at 20 µM]
NS(=O)(=O)c1ccc(CCNC(=O)CSc2nc3ccsc3c(=O)n2CC2CCC(C(=O)O)CC2)cc1 (stereo not drawn) -14.6%
CC(C)NS(=O)(=O)c1ccc(CCC(=O)Nc2ccc3c(c2)OCCO3)cc1 7.5%
Cc1[nH]n(-c2ccccc2)c(=O)c1/C=N/N1C(=O)c2ccc3c4c(ccc(c24)C1=O)CC3 -2.7%
O=C(COc1ccccc1)Nc1nnc(S(=O)(=O)N2CCCC2)s1 -9.4%
CC(NC(=O)c1cc2cc([N+](=O)[O-])ccc2oc1=O)C1CCCO1 (stereo not drawn) -4.3% [at 20 µM]
CCOc1ccc(C(=O)C(CCC(CN(C)C)C(=O)c2ccc(OCC)cc2)CN(C)C)cc1 (stereo not drawn) 15.2%
COc1c(F)c(F)c(C(=O)O)c(Nc2ccccc2)c1F 4.7%
CCOc1cccc(C(=O)N(Cc2cccc(F)c2)C2CCS(=O)(=O)C2)c1 (stereo not drawn) -33.2%
Cc1ccc(/C=C2\SC(=S)N(c3c(C)n(C)n(-c4ccccc4)c3=O)C2=O)cc1 -2.4%
Fc1ccccc1COc1ccc(/C=N/NC(=S)NCc2ccccc2)cc1 -4.9%
Cc1cccc(CC2CC(=O)N(c3ccccc3)C2=O)c1 (stereo not drawn) -23.5%
O=C(NNC(=O)c1ccccc1[N+](=O)[O-])c1ccccn1 -1.3% [at 20 µM]
C/C(=N\NC(=O)c1ccc2c(c1)OCO2)c1cccnc1 14.6%
C=CCn1c(O)c(N=NC(=S)Nc2ccc(OC)cc2)c2ccccc21 44.9%
O=C(N/N=C/c1ccccn1)c1ccc(NC(=O)c2cccc([N+](=O)[O-])c2)cc1 -28.7%
CCCCCC(=O)N/N=C(\C)c1ccccn1 10.5%
CC(CCc1ccccc1)NC(=O)COC(=O)c1ccc(S(C)(=O)=O)c([N+](=O)[O-])c1 (stereo not drawn) 18.3%
CC(/C=N/n1c(-c2ccc(Cl)cc2)n[nH]c1=S)=C\c1ccco1 -13.3%
CC(=O)N1N=C(c2ccccc2)CC1c1cccc([N+](=O)[O-])c1 (stereo not drawn) -7% [at 20 µM]
COc1cc(/C=C2\SC(=N)N(c3ccc(F)cc3)C2=O)ccc1O -30.7%
O=C1COc2ccc(-c3csc(=Nc4ccc(OC(F)F)cc4)n3CC3CCCO3)cc2N1 (stereo not drawn) 14.3%
COc1ccccc1NC(=O)c1cc2c(CO)cnc(C)c2oc1=Nc1cccc(C(N)=O)c1 21.7%
O=C(NC1CC2CCCC(C1)N2Cc1ccccc1)c1cccc(Cl)c1 (stereo not drawn) 13.7% [at 20 µM]
Cc1sc2nc(-c3ccccn3)[nH]c(=O)c2c1-c1ccccc1 49.2%
COc1ccc(OCCSc2nnc(C)n2-c2ccccc2)cc1 -14.2%
Oc1ccc2ccccc2c1N=Nc1ccccc1F 37.6%
O=C1COc2ccc(C(=O)CSc3nnc(NCc4ccccc4)s3)cc2N1 21.4%
Cc1c(C(=O)O)[nH]c2c1C(=O)CC(c1ccc(C(C)(C)C)cc1)C2 (stereo not drawn) 14.6%
CCOc1ccc(N2CC(C(=O)Nc3ccncc3)CC2=O)cc1 (stereo not drawn) 15.6%
O=C(O)c1cc(Nc2cc(Cl)c3nonc3c2[N+](=O)[O-])ccc1O -28%
COc1cccc(N2C(=O)CC(N3CCN(c4ccc([N+](=O)[O-])cc4)CC3)C2=O)c1 (stereo not drawn) -48.1% [at 20 µM]
CC1CCN(C(=O)COc2ccc3ccccc3c2Br)CC1 -12.2%
CCS(=O)(=O)c1ccc(N=Nc2ccc(O)c3ncccc23)c(OC)c1 14%
COc1ccc(N=Nc2nc(-c3ccccc3)c(-c3ccccc3)[nH]2)cc1 28.4%
Cc1ccc(Nc2nc3c(c(=O)[nH]2)CCCC3)cc1 -0.9%
CC1(C)Cc2c(sc3ncn4nnnc4c23)CO1 -7.5%
O=c1cc(-c2ccccc2)nc(Cc2c(Cl)cccc2Cl)[nH]1 29.4%
Cc1[nH]oc(=O)c1N=Nc1ccccc1 -11%
COc1ccc(C(=O)Nc2ccc(S(=O)(=O)Nc3nccnc3OC)cc2)cc1 -19%
Cc1ccc(C(=O)Nc2nnc(-c3ccco3)o2)cc1 14.7%
Cc1[nH][nH]c(=O)c1C(c1c(C)[nH][nH]c1=O)c1cn(Cc2ccc(Cl)c(Cl)c2)c2ccccc12 -8.7%
CCOc1cc(/C=C2\SC(=S)N(Nc3ccccc3)C2=O)ccc1O 9%
CC1CCN(CC(=O)Nc2ccccc2Sc2ccccc2)CC1 -8%
O=C(Nc1cccc(C(=O)O)c1)/C(=C\c1ccccc1)NC(=O)c1cccc2ccccc12 -20.3% [at 20 µM]
COc1ccc(-c2cc(C(=O)N/N=C/c3cccnc3)c3cc(C)cc(C)c3n2)cc1 1.8%
COc1ccc(-c2nnc(NC(=O)c3ccc4c(c3)OCCO4)o2)cc1 29.6%
CC(C)C(C(=O)NC(C)(C)C)N1C(=O)c2ccccc2C1=O (stereo not drawn) -6.7%
COc1ccccc1CCNC(=O)C(=O)NCC1OCCN1S(=O)(=O)c1cc(F)ccc1F (stereo not drawn) -43.3% [at 20 µM]
O=C(NCCc1ccccn1)c1ccc(OC(F)F)cc1 19.2%
Oc1c(C(c2cccs2)N2CCN(c3ccccc3)CC2)ccc2cccnc12 (stereo not drawn) 2.5%
Cc1ccccc1Cn1cc(NC(=O)CCCn2nc([N+](=O)[O-])cc2C)cn1 16.3%
Cc1cc(C)cc(Nc2nc3c(S(=O)(=O)c4ccccc4)nnn3c3ccccc23)c1 -17.6%
Oc1c(Cl)cc(CN2CCCCC2)c2cccnc12 -1.6%
Nc1n[nH]c2cc(=O)n(-c3ccc(Cl)cc3)nc12 -68.5% [at 20 µM]
O=C(CSc1cccc2cccnc12)N/N=C/c1ccc(F)cc1 17.3%
COc1ccc(N(C(=O)c2ccco2)S(=O)(=O)c2ccccc2)cc1 -19.2%
O=C(Nc1nccs1)c1cc(Cl)ccc1[N+](=O)[O-] 8.6%
CN(C)c1cc(Nc2ccc(O)cc2)c([N+](=O)[O-])c2nonc12 40.9%
C=CCN1C(=O)/C(=C\C=C2\N(C)c3ccccc3C2(C)C)SC1=S 3.2%
CC(=O)c1cc(-c2ccccc2)[nH]c1N1CCOCC1 -10.8%
Cc1cc(C(=O)Nc2nc(-c3ccccn3)cs2)ccc1[N+](=O)[O-] 22.6%
Oc1ccc(CN2CCCCC2)c2cccnc12 -7.4%
Cc1ccc(-c2nnc(SCC(N)=O)n2C)cc1 -13.4% [at 20 µM]
CCC(=O)Nc1ccc(C(=O)n2ccc(C)n2)cc1 5.2%
Nc1cc(S(=O)(=O)Nc2cc(Cl)ccc2Cl)ccc1N1CCOCC1 6.9%
O=C(CN(C(=O)CCC(=O)Nc1nccs1)c1ccc2c(c1)OCO2)NCc1ccc(F)cc1 -0.7%
N#CCCN(NC1=NS(=O)(=O)c2ccccc21)C(=O)c1ccccc1Br 8.1%
O=C(N/N=C/c1ccc2ncccc2c1)c1cc(-c2cccs2)nc2ccccc12 28.4%
O=c1cc(-c2ccccc2)[nH]n1-c1nc2ccccc2[nH]1 11.5%
CC1=NN(c2ccccc2)C(=O)/C1=C/C=C/c1ccccc1 -38.6%
CN(CCCNC(=O)C1CCN(S(=O)(=O)N2CCC3(CC2)OCCO3)CC1)Cc1ccccc1 -79.2%
Cc1[nH]nc2c1C(c1ccccc1F)CC(=O)N2 (stereo not drawn) -21.3%
CCc1nc(N2CCN(C(C)=O)CC2)c2c3c(sc2n1)CC(C(C)(C)C)CC3 (stereo not drawn) -42.9% [at 20 µM]
C/C(=N\NC(=O)C1COc2ccccc2O1)c1cccs1 (stereo not drawn) -9.2%
